The text below walks through data of PubChem BioAssay AID540259 (Broad Institute, 2011).

Measured potencies and affinities stand elsewhere. A number with no mark means an inactive call.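 Rule for the calls: active = cell killing, meaning signal decrease, with fitted half-maximal dose at or below ten times the top valid tested dose; inconclusive = poor fit, or flat curve with 30 to 70% signal loss; inactive = the rest.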

The assay is described as follows: ATP-based viability loss in HeLa cells – cell-based, CellTiter-Glo luminescence, cherry-pick samples, cytotoxicity control for MITF activator project, dose response (AID 540259).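 Note: 0% = DMSO neutral control and -100% = mitoxantrone positive control.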 The settings on record: 24 h; series mostly up to 35 µM; activity change, negative = cytotoxicity: at the top concentration. In general terms: Cellular ATP, detected with luciferase, serves as a proxy for viable cell number.
`O=C(Nc1ccc2ccccc2c1)c1cc(F)c(F)cc1Cl`: the “activity change, negative = cytotoxicity” value was -2.11%.

In the case of `COc1ccc(Nc2nc(N)c3ccccc3n2)c(OC)c1`, the “activity change, negative = cytotoxicity” value was -7.04%.

As for `COc1cc(/C=C/c2nc3ccccc3c(=O)[nH]2)ccc1OC(F)F`, the “activity change, negative = cytotoxicity” value is 0.185%.

`CCCC(=O)N1c2ccc(-c3csc(N)n3)cc2CC1C` (stereo unspecified): the “activity change, negative = cytotoxicity” value was 16%.

On to `NC(=O)c1cnn(-c2cc(Oc3ccccc3)ncn2)c1N`, for which the “activity change, negative = cytotoxicity” value is 5.25%.

In the case of `CC(C)(C)c1ccc(C(=O)NCc2ccccc2)cc1`, the “activity change, negative = cytotoxicity” value is -4.79%.

Consider `Cc1nnc(NC(=O)c2ccc(N3CCCC3=O)cc2)s1`, for which the “activity change, negative = cytotoxicity” value is 6.95%.

With `O=C(Nc1ccccc1)N1CCC(c2ccccc2)C1` (stereo unspecified), the “activity change, negative = cytotoxicity” value is -0.372%.

Take `Fc1ccccc1Nc1nc2ccccc2o1`: the “activity change, negative = cytotoxicity” value is -19.8%.

On to `COc1cc(SC)ccc1C(=O)NCC1CCCCC1`, for which the “activity change, negative = cytotoxicity” value is -6.12%.

On to `CC(C)CNC(=O)C1CCN(Cc2ccc(OCc3ccccc3)cc2)CC1`, for which the “activity change, negative = cytotoxicity” value was -2.62%.

`CCc1c(C(=O)Nc2ccc(C)c(C)c2)[nH]c(C)c1C(C)=O`: the “activity change, negative = cytotoxicity” value was 0.691%.

In the case of `CC(C)c1ccc(CNc2ncc(Br)cn2)cc1`, the “activity change, negative = cytotoxicity” value is 10.1%.

With `COc1cccc(C2Nc3ccccc3C(=O)N2c2ccc(F)cc2)c1O` (stereo unspecified), the “activity change, negative = cytotoxicity” value was -0.088%.

Regarding `COc1ccc2oc(=O)c(C(=O)N3CCN(c4ccccc4C)CC3)cc2c1`, the “activity change, negative = cytotoxicity” value was 6.89%.

In the case of `COc1ccc(/C=N/Nc2snc(SC)c2C#N)cc1OC`, the “activity change, negative = cytotoxicity” value was 7.17%.

Regarding `Cn1c(SCc2c(F)cccc2Cl)nnc1-c1cnccn1`, the “activity change, negative = cytotoxicity” value is 2.8%.

Take `Oc1[nH]c2ccccc2c1C=Nc1ccccc1`: the “activity change, negative = cytotoxicity” value was -4.29%.

Take `N/C(=N\OC(=O)C1CCCCC1)c1cccc(Br)c1`: the “activity change, negative = cytotoxicity” value was 17.7%.

For `COc1ccc(-c2c(C)nc3c(-c4ccsc4)cnn3c2N)cc1`, the “activity change, negative = cytotoxicity” value was 0.683%.

For the compound `CC1CCc2sc(C(=O)Nc3ccc(C(N)=O)cc3)cc2C1` (stereo unspecified), the “activity change, negative = cytotoxicity” value is 10.9%.

With `CCCn1nnc(NC(=O)c2ccc(-c3ccccc3)cc2)n1`, the “activity change, negative = cytotoxicity” value was 18.3%.

With `COC(=O)Cc1csc(Nc2ccccc2Cl)n1`, the “activity change, negative = cytotoxicity” value is 9.68%.

For `Nc1nc2ccccc2cc1-c1cccs1`, the “activity change, negative = cytotoxicity” value was 1.96%.

Regarding `O=C(NCc1ccccn1)Nc1ccc(Br)cc1Cl`, the “activity change, negative = cytotoxicity” value is 13.2%.

In the case of `O=S(=O)(c1cccs1)N1CCCc2cccc(O)c21`, the “activity change, negative = cytotoxicity” value was -14.1%.

As for `CCCC(=O)N/C(N)=N/c1nc2ccccc2o1`, the “activity change, negative = cytotoxicity” value is 6.9%.

In the case of `CCCCCc1ccc(-c2ccc(OC)cc2)nc1`, the “activity change, negative = cytotoxicity” value was 4.7%.

`Clc1ccc(-n2nnc(-c3ncc[nH]3)n2)cc1Cl`: the “activity change, negative = cytotoxicity” value is 0.421%.

For the compound `O=C(Nc1cccc(F)c1)NC1CCCCCCC1`, the “activity change, negative = cytotoxicity” value is -4.47%.

For `CC(=O)c1cnc2c(-c3cccc(Br)c3)cnn2c1C`, the “activity change, negative = cytotoxicity” value is -3.45%.

Turning to `Cc1nc(SCc2ccccc2)nc2c1CCC2`, the “activity change, negative = cytotoxicity” value is -15.5%.

Turning to `O=C(OCc1csc(-c2ccccc2)n1)c1ccc(O)cc1`, the “activity change, negative = cytotoxicity” value was 23.3%.

As for `O=C(O)c1ccc(-c2nc(-c3ccc(Cl)cc3)cs2)cc1`, the “activity change, negative = cytotoxicity” value is -7.11%.

As for `COCc1nn2c(N)c(-c3ccccc3)cnc2c1-c1ccccc1`, the “activity change, negative = cytotoxicity” value was 6.09%.

`Cc1ccccc1-c1nc2cc(Cl)ccc2o1`: the “activity change, negative = cytotoxicity” value is -4%.
